Assay results published in PubChem BioAssay AID1159580 (chemical genetic matrix, 2015).
Among all 5,500 compounds or so, about 2,000 (36%) were called active. Another 18% or so got no clear call; they are omitted. No stated cut-off is given here; in the data, active means normalized growth mostly below about 0.91 (no sharp cut-off); inconclusive means no clear call, values can overlap the other calls; inactive means mostly above about 0.92. The list shows a part of the results.

Experiment: chemical genetic growth profiling, strain panel (AID 1159580);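 further: tested at 20 µM; growth read once vehicle control cultures reached saturation at 30 °C; 1 = growth at the plate median or of vehicle wells; lower values mean less growth of the strain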
Conditions: S. cerevisiae deletion strains, growth OD

Measured: normalized growth

O=C(O)/C=C/c1ccccc1
active: locus YHR030C, strain SLT2, active compounds read low 0.834 | locus YHR079C, strain IRE1, active compounds read low 0.838 | locus YJL095W, strain BCK1, active compounds read low 0.862 | locus YJR066W, strain TOR1, active compounds read low 0.801 | locus YLR113W, strain HOG1, active compounds read low 0.722 | locus YNL183C, strain NPR1, active compounds read low 0.786 | locus YOR231W, strain MKK1, active compounds read low 0.823 | locus YPL256C, strain CLN2, active compounds read low 0.742
